# According to PubChem BioAssay AID2314 (National Center for Advancing Translational Sciences (NCATS), 2010):
# Hit rate of the full screen: of about 300,000 compounds, about 37,000 (12%) were called active. This excerpt belongs to a sample that is enriched for actives. Unmarked numbers belong to inactive results. Cut-off read from the data, not from the text of the source: active = max response mostly above about 13% (no sharp cut-off); inactive = mostly below about 14%.
# Assay: Cycloheximide Counterscreen for Small Molecule Inhibitors of Shiga Toxin; note: read at 38.3 µM for the half of the compounds with a filed dose; 0% is about no effect
# Details: cell reporter, cycloheximide protein synthesis inhibition counterscreen; active compounds read high
row,SMILES,max response
1,CC1CC(C)CN(C(=O)CSc2ccsc2[N+](=O)[O-])C1 (stereo unspecified),25.5%
2,Cc1c(OC(C)C(=O)N[C@@H](Cc2ccccc2)C(=O)O)ccc2c3c(c(=O)oc12)CCCC3 (stereo partly specified),-2.81%
3,COC(=O)[C@H](Cc1ccccc1)NC(=O)[C@@H]1C[C@H]1[C@@H](NC(=O)OCc1ccccc1)c1ccccc1,-3.05%
4,CC(C)c1nc2ccc(C(=O)O)cc2[nH]1,7.51%
5,O=[N+]([O-])c1ccc(N=Cc2c(O)ccc3ccccc23)cc1,-1.91%
6,O=C(Nc1ccc([N+](=O)[O-])cc1)C1CC12CCC2 (stereo unspecified),21.8% (active)
7,N#Cc1ccccc1NC(=O)c1cccc(COc2ccc(Cl)cc2Cl)c1,116% (active)
8,CCC(C)C(NC(=O)C1CCC(=O)N1C(=O)OCc1ccccc1)C(=O)NC(C(=O)N1CCCC1C(N)=O)C(C)CC (stereo unspecified),-2.75%
9,Nc1ccc2nn(-c3ccc(Cl)cc3)nc2c1,39.4% (active)
10,CC(C)n1c(COc2ccccc2)nc2ccccc21,2.4%
11,Cc1cccc(CCNC(=O)Cn2ncc3c([nH]c4ccc(C)cc43)c2=O)c1,-2.84%
12,C/C(=N\NC(=O)c1ccccc1C)c1ccc(N2CCOCC2)cc1,18.1% (active)
13,COc1ccc(N/C=C(\C2OC(=O)c3ccccc32)[N+](=O)[O-])cc1 (stereo unspecified),7.23%
14,COc1ccc(C(=O)CCC(=O)Nc2ccc(Cl)cc2)cc1,0.287%
15,O=c1c2ccccc2[nH]c(=S)n1CCN1CCC(=C(c2ccc(F)cc2)c2ccc(F)cc2)CC1,-1.14%
16,Cc1ccc(CNS(=O)(=O)c2ccc3c(c2)N(C)CCO3)cc1,13.9%
17,COc1cc(/C=C(\C#N)c2nc3ccccc3[nH]2)ccc1O,43.6% (active)
18,CCN(CC)c1ccc2oc(=O)c(C)nc2c1,16.6% (active)
19,O=S(=O)(NC1CCCCC1N1CCCCC1)c1ccc(Cl)cc1 (stereo unspecified),-6.15%
20,O=C(Cc1ccccc1Cl)N1CCOCC1,-3.01%
21,Cn1c(CCN2CCCCCC2)nc2cc(NC(=O)Nc3ccccc3)ccc21,59.7% (active)
22,NS(=O)(=O)c1ccc(NC(=O)COC(=O)c2ccc(Cl)nc2)cc1,-4.06%
23,CCOc1ccc(NC(=O)c2cccc3c2C(=O)N(CC2CCCO2)C3)cc1 (stereo unspecified),8.04%
24,O=C(NCc1cccs1)C1CCN(S(=O)(=O)c2ccc(Cl)cc2)CC1,8.38%
25,CC1(C)OC(=O)N2CCc3ccccc3C21C (stereo unspecified),-1.95%
26,COc1cc(/C=C2/C(=O)ON=C2C)ccc1OCc1ccccc1F,76% (active)

row,SMILES,max response
1,O=C(NCc1cc(C(F)(F)F)cc(C(F)(F)F)c1)C1CC(c2cccc(F)c2)=NO1 (stereo unspecified),-1.65%
2,OCCNc1nc2ccccc2n1-c1ncnc2sc3c(c12)CCC3,-6.62%
3,Cc1cccc(N2C(=O)SC(SC(=Nc3ccccc3)Nc3ccccc3)C2=O)c1 (stereo unspecified),50% (active)
4,COc1cccc(/C=C2\C=C(c3ccc(C)cc3)OC2=O)c1OC(C)=O,1.6%
5,CCn1nc(C)c(/C=N/NC(=O)Cc2ccc(Cl)cc2)c1C,27.9% (active)
6,CCN(CC)CCN1C(=O)C(=O)/C(=C(/O)c2cnn(-c3ccccc3)c2C)C1c1cccs1 (stereo unspecified),49.4% (active)
7,N#CC(=C1CCCC1)c1nc(-c2ccc(Cl)cc2)cs1,27.6%
8,COc1nc(-c2ccc(Cl)cc2)ccc1-c1noc(-c2cccs2)n1,-1.17%
9,CC(C)(C)C1CCC(OC(=O)CCC(=O)Nc2ccccc2)CC1 (stereo unspecified),4.12%
10,O=C(Nc1ccc2c(c1)CCC2)c1cccc(S(=O)(=O)Nc2ccccc2Cl)c1,8.91%
11,O=C(Nc1cccnc1)c1ccc(Cl)c([N+](=O)[O-])c1,11.1%
12,O=C(Nc1cc(=O)[nH]c2ncnn12)c1ccccc1Cl,-7.22%
13,CN1CCN(CC(=O)Nc2cccc([N+](=O)[O-])c2)CC1,1.18%
14,Cc1ccc2nc(Nc3ccccc3O)nc(-c3ccccc3)c2c1,0.615%
15,O=C(N/N=C/c1c(O)n(C2CC2)c(=S)[nH]c1=O)c1ccccc1,38.1% (active)
16,CC(c1ccco1)N(C(=O)Nc1ccccc1)C1CCCCC1 (stereo unspecified),14.3% (active)
17,Cc1cccc(CSc2nnc(NC(=O)CSc3nnc(C)s3)s2)c1,10.9%
18,O=S1(=O)N=C(N(CCO)/N=C/c2ccccc2F)c2ccccc21,-7.2%
19,Cn1cccc1/C=N/NC(=O)CNc1cccc2ccccc12,4.6%
20,O=[N+]([O-])c1ccccc1SNc1ccccn1,0.9%
21,Cc1cc2oc(C(=O)Nc3c(C)n(C)n(-c4ccccc4)c3=O)c(C)c2cc1Cl,-5.74%
22,COc1cccc(-c2nc3ccc(N4CCN(C)CC4)cc3[nH]2)c1,-9.87%
23,Cc1ccc(-c2c(C)n([O-])c3c([n+]2=O)CCC3)cc1,2.58%
24,O=C(Nc1c2c(nn1-c1ccccc1)CS(=O)(=O)C2)C1CCCC1,-1.45%
25,CN(C)c1ccc(-n2cccc2/C=C2/SC(=Nc3ccc(F)cc3)NC2=O)cc1,1.13%
